From PubChem BioAssay
Sampled rows, rich in hits. Any-hit rate of the full collection: about 18%.
RORg inh = blocks mouse ROR gamma transcriptional activity; AID 2551; Drosophila S2 Gal4-RORgamma UAS-luciferase reporter, 20 h; Potency, µM (top dose mostly 53.6 µM), for inactives: at the top dose activity change, negative = inhibition, usual class: inhibitors; P51450; 5.4% of 310,000 active; also: potency is read from the fitted curve at half-maximal effect; nearly all actives have a fitted effect of over 60% in size
Target sequence (P51450 whole entry, looked up, the tested form may be a part): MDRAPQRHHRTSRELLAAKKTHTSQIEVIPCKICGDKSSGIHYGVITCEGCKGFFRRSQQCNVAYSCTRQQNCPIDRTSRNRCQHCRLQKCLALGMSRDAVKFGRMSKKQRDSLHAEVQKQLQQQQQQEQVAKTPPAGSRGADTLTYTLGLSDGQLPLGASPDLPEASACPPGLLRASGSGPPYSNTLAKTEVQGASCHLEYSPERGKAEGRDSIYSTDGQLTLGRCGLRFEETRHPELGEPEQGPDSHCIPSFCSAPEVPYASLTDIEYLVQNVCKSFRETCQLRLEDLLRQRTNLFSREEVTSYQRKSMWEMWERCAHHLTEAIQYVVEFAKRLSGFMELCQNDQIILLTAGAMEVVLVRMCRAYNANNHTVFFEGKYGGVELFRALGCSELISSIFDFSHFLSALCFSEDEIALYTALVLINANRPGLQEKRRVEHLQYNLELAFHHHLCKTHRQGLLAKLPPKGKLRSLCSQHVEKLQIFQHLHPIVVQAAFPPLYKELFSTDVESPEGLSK
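In this cell-based reporter format, copper sulfate (700 uM final) drives Gal4–ROR gamma fusion expression from a metallothionein promoter in Drosophila Schneider cells; compounds preincubated 1 hr, reporter read after 20 hr at ambient temperature.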
Gal4-VP16 FLuc = Gal4-VP16 reporter inhibition counter-screen | Drosophila S2 Gal4-VP16 UAS-luciferase, luminescence, 20 h | Potency, µM (highest dose often 53.6 µM), without a hit: top-dose activity, negative = inhibition, actives largely listed as inhibitors | 3.5% of 310,000 active | AID 2546;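 also: Gal4-VP16 expression switched on by copper sulfate through the metallothionein promoter; potency is read from the fitted curve at half-maximal effect; nearly all actives have a fitted effect of over 50% in size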
IL1B secr inh = inflammasome signaling inhibition, IL-1 beta readout; THP-1 LPS/ATP IL-1B secretion, AlphaLISA, 16 h; stronger effect = lower value; activity change, % at 57.5 µM; 4.7% of 360,000 active; AID 743279; in the data active = activity change below about -50%; inconclusive = mostly about -30% to -49%
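Secreted IL-1B measured by AlphaLISA bead assay after 16 h compound exposure of THP-1 cells; compounds (final up to 57.5 uM) added 1 h before LPS (250 ng/mL) and ATP (1.25 mM) stimulation; lower signal means less secretion.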
DT40 TDP1 no CPT = qHTS for Inhibitors of human tyrosyl-DNA phosphodiesterase 1 (TDP1): qHTS in cells in absence of CPT | DT40 Tdp1-/- hTDP1 cells, no CPT, ATP luminescence, 48 h | Potency, µM (top dose mostly 46.2 µM), for the others: at the top dose activity change, negative = growth inhibition, most hits filed as inhibitors | 15% of 420,000 active | AID 686978, 2013; also: potency is read from the fitted curve at half-maximal effect; nearly all actives have a fitted effect of over 55% in size
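Readout: luminescence from CellTiter-Glo after 30 min in the dark at RT. Cells: DT40 Tdp1-/- with stable hTDP1, 400/well. Exposure: compounds alone, ≥48 hr, 37 °C.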
DT40 TDP1 CPT = DT40-hTDP1 cell growth loss with CPT; chicken DT40 Tdp1-/-;hTDP1 cells + 20 nM CPT, ATP luminescence, 48 h; Potency, µM (titrated, usually from 46.2 µM), without a hit: at the highest dose activity change, negative = growth inhibition, usual class: inhibitors; 12% of 420,000 active; AID 686979; also: potency is read from the fitted curve at half-maximal effect; nearly all actives have a fitted effect of over 55% in size
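Chicken DT40 Tdp1-/- cells stably complemented with human TDP1 were seeded at 400 cells/well in medium containing 20 nM camptothecin, exposed to pin-transferred compounds, and grown at 37 °C for at least 48 hr. Viability was read as ATP luminescence.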
LDHA inh = blocks human lactate dehydrogenase A | purified LDHA, NADH/diaphorase-resazurin fluorescence; stronger effect = lower value | P00338 | activity change, % (values are at about 110 or 230 µM) | 0.15% of 480,000 active; in the data active = activity change below about -30%; inconclusive = mostly about -25% to -30%;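 also: plate controls were DMSO wells for no effect and wells without enzyme for full effect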
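Human LDH5 (2 nM) was incubated with 0.06 mM NADH and 0.2 mM pyruvate for 5 min at room temperature in Tris pH 7.4. Remaining NADH was coupled through diaphorase/resazurin, and resorufin fluorescence was read at 0 and 20 min.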
Numbers without * were called inactive; ? = inconclusive; / = no result shown; [ ] = another dose, or the depositor's remark. Unless noted, calls follow the shape of the dose curve; as a rule, active = well fitted curve in the direction sought with a large enough effect; inconclusive = small, poorly fitted or top-dose-only effect, or another doubt; inactive = no such curve, though single readings can be large; an effect the other way counts as inactive or inconclusive. Unless noted, % is scaled to controls: 0 for no effect and ±100 for the full control effect.

SMILES	RORg inh	Gal4-VP16 FLuc	IL1B secr inh	DT40 TDP1 no CPT	DT40 TDP1 CPT	LDHA inh
CC(=NNc1ccc2ccccc2n1)c1ccccc1O	/	/	-59*	?	?	-1
COc1ccc2cc(C)c3nnc(SCC(=O)Nc4nc(-c5ccc(F)cc5)cs4)n3c2c1	17%	-3%	8	23µM*	21µM*	2
CCOC(=O)C1=C(C)N=c2s/c(=C\c3ccc(OC(C)=O)c(OCC)c3)c(=O)n2C1/C=C/c1ccccc1 (stereo not drawn)	4%	3%	-7	?	?	-2
Cc1cc(N2CCCC2)n2nc(-c3ccccc3C)nc2n1	/	/	/	/	/	12
COc1ccc(N2CCN(C(=O)c3ccc(Cn4c(=S)[nH]c5ccc(N6CCOCC6)cc5c4=O)cc3)CC2)cc1	-42%	10%	18	18µM*	23µM*	-4
CCN(C(=O)c1nn(Cc2ccccc2)c(=O)c2ccccc12)C(C)C	/	/	/	/	/	1
CCc1ccc(-c2csc(/C(C#N)=C/Nc3c(C)cc(C)cc3C)n2)cc1	/	/	/	/	/	7
CCC1CCCCN1C(=O)CSc1nnc(-c2ccc(OC)cc2)o1 (stereo not drawn)	38%	4%	-7	21µM*	?	1
Cc1cc(-c2ccccc2)nc(N/N=C/c2ccc(O)cc2)n1	/	/	-100*	?	12µM*	-4
O=C(c1ccccc1Oc1ccccc1)N1CCC(c2nc3ccccc3o2)CC1	/	/	/	/	/	3
Cc1ccc(S(=O)(=O)N(C)CC(=O)Nc2ccccc2OC(F)(F)F)cc1	/	/	/	/	/	-23
COc1cc(OC)cc(-c2nnc(NC(=O)CCS(=O)(=O)c3ccc(F)cc3)o2)c1	/	/	-66*	?	?	3
COC1CCN(CC(=O)Nc2cccc(C(=O)Nc3cccc(C(F)(F)F)c3)c2)CC1	/	/	/	/	/	1
COC(=O)C(Cc1c[nH]c2ccccc12)NC(=O)c1ccc2nc[nH]c2c1 (stereo not drawn)	/	/	-68*	10%	12%	-7
CCCCCC/C=C/c1ccc([C@H]2[C@H]3C=CC[C@@H](C)[C@@H]3C(=O)N2Cc2ccccc2)c(F)c1	9%	-5%	28	16µM*	?	0
O=C1C2C3C=CC(CNS(=O)(=O)c4ccccc4[N+](=O)[O-])(O3)C2C(=O)N1c1ccccc1 (stereo not drawn)	?	11µM*	0	-3%	?	-9
Cc1ccc(CCNC(=O)C2CCCC2)o1	/	/	/	/	/	0
CC(C)OCCCNC(=O)c1cc(-c2cccs2)nc2ccccc12	-5%	2%	25	?	16µM*	-7
Cc1ccc(NC(=S)NCCC2=CCCCC2)cc1F	/	/	/	/	/	4
Cc1ccc(-c2csc(NC(=O)c3cnc4c(cnn4C(C)C)c3)n2)cc1C	/	/	/	/	/	6
COc1cccc(C2=CC(c3cccc(OC)c3OC(F)F)n3nnnc3N2)c1 (stereo not drawn)	24%	1%	2	?	?	-2
COc1ccccc1C=Cc1ccnc2ccccc12	/	/	-93*	?	?	-3
COC(=O)c1ccc(COc2ccccc2/C=N/NC(=O)c2cccnc2)cc1	-7%	1%	9	?	?	0
Nc1ccc(S(=O)(=O)NC2=NCCCCC2)cc1N	6%	15%	-6	-19%	6%	10
CC(C)Cc1ccc(C(C)C(N)=Nc2ccc(O)cc2)cc1 (stereo not drawn)	/	/	/	16µM*	26µM*	-2
SMILES	RORg inh	Gal4-VP16 FLuc	IL1B secr inh	DT40 TDP1 no CPT	DT40 TDP1 CPT	LDHA inh
COc1ncc(-c2ccc(N3C(c4ccsc4)=Cc4ccc(F)cc4C3CC(=O)c3ccco3)cc2)cn1 (stereo not drawn)	/	/	14	?	?	16
COc1ccccc1CNC(=O)C1CCN(S(=O)(=O)c2ccc3c(c2)CC(C)N3C(C)=O)CC1 (stereo not drawn)	0%	-4%	29	5%	-8%	-6
Cn1ccc2c(N3CCCC3)cc3c(c21)C1CCC3C1 (stereo not drawn)	/	/	13	15µM*	21µM*	16
O=C(/C=C/c1c(Cl)nc2ccccn12)N1CCN(c2ccccc2F)CC1	-8%	7%	-21	23µM*	-19%	-11
COc1ccccc1CN(Cc1cc2c(C)ccc(C)c2[nH]c1=O)Cc1nnnn1Cc1ccco1	5%[0.365 µM]	/	-70*	18µM*	23µM*	-3
CCCCCCc1ccc(OC(=O)c2cncc(Br)c2)cc1	/	/	/	/	/	-2
CCS(=O)(=O)N1CCc2cc(C(=O)Nc3ccc(OC)cc3OC)ccc21	/	/	/	16µM*	?	-1
CCNC(=O)COc1ccc(OCc2ccccc2)cc1	?	?	-16	?	-18%	-7
Cc1ccc(NC(=S)N/C(=N/S(=O)(=O)c2ccccc2)c2ccccc2)cc1	?	13µM*	-1	0%	2%	-6
CC(C)(C)Sc1ccc(Cl)nn1	/	/	/	/	/	6
CCn1c(=O)cc(OCC(=O)N2CCCCCC2)c2ccccc21	-19%	1%	-2	18%	-5%	0
COCOCCn1cc(CN2CCS(=O)(=O)N(Cc3ccc(-c4ccc(Cl)cc4)cc3)C(C(C)C)C2=O)nn1 (stereo not drawn)	/	/	46	21µM*	18µM*	0
Cc1cc(-c2ccccc2)cc(-c2ccccc2)[n+]1C	19%	?	3	8.2µM*	10µM*	-6
CC(C)(C)NC(=O)CC(c1ccccc1)c1ccccc1	/	/	/	/	/	-14
Cc1ccccc1C(=O)N1CCC2(CC1)OCCN2S(=O)(=O)c1ccc(Cl)cc1	/	/	/	/	/	-5
CCNc1nc(NCC)n2c(SC(C(=O)Nc3cc(C)ccc3OC)c3ccccc3)nnc2n1 (stereo not drawn)	31%	-2%	-104*	?	?	0
Cc1nc(NC(=O)c2ccccc2)sc1-c1csc(Nc2cccc(Cl)c2)n1	?	-20%	/	/	/	/
CCOc1ccc(OCCCC(=O)N2CCN(S(=O)(=O)c3ccccc3C#N)CC2)cc1	/	/	-52*	?	?	-7
CCCCCCCOc1ccc(/C=C/c2ccc(CCCCCCC)cn2)cc1	/	/	/	/	/	6
COc1ccc2c(c1)c(CC(=O)Nc1ccccc1OC)c(C)n2C(=O)c1ccc(Cl)cc1	25%	-11%	0	?	?	-3
C=CCn1c(NCc2ccccc2O)nc2ccccc21	3%[1.91 µM]	3%	-13	?	?	-5
CCCCn1c(=O)[nH]c(=O)c2c1nc(CSc1nnnn1-c1ccc(C)cc1C)n2CC	/	/	/	/	/	-24
CC(NC(=O)c1ccc(F)cc1Br)c1ccc(F)cc1 (stereo not drawn)	/	/	/	/	/	4
CC(=O)c1ccc(NC(=O)c2ccc3c(=O)n4c(nc3c2)CCCCC4)cc1	16%	5%	-13	?	?	0
CCOc1ccc(Cl)cc1-c1cc(C(=O)NCc2ccccc2)[nH]n1	/	/	?	?	12µM*	-6
